EWS-Fli inh = EWS/Fli-driven NR0B1 reporter inhibitors, primary screen, A673 cells, NR0B1 luciferase, luminescence, MLPCN library; 350,000 compounds, 0.67% hits; inhibition, % at 12.6 µM; viability-normalised; AID 651661, 2012;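 active means mean inhibition of at least 50% after viability correction, with every replicate also passing that limit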;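 further: firefly luciferase signal divided by Alamar Blue viability fluorescence both relative to DMSO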
PAX8 inh HTS = inhibitors of PAX8-driven TPO luciferase reporter, primary screen, RMG-I cells, single concentration. SteadyGlo, 24 h. inhibition, % at 12.6 µM. 360,000 compounds, 1.2% hits. AID 652154, 2013;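 active means mean replicate inhibition at least 60% with every replicate also reaching 60%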;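 further: luciferase light reporting Pax8 driven TPO promoter activity; plate controls were median of neutral control wells for no effect and mitoxantrone controls for full effect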
SIRT5 inh = SIRT5 desuccinylase inhibitors, primary screen, biochemical, fluorescence imaging, single point, set 5 | inhibition, % at 15 µM | AID 652115, 2013 | NAD-dependent protein deacylase sirtuin-5, mitochondrial (Homo sapiens), Q9NXA8 | 330,000 compounds, 1.1% hits | Purified SirT5, succinyl-peptide AMC, trypsin-coupled fluorescence; in the data active means inhibition above about 15%
Target sequence (Q9NXA8 whole entry, looked up): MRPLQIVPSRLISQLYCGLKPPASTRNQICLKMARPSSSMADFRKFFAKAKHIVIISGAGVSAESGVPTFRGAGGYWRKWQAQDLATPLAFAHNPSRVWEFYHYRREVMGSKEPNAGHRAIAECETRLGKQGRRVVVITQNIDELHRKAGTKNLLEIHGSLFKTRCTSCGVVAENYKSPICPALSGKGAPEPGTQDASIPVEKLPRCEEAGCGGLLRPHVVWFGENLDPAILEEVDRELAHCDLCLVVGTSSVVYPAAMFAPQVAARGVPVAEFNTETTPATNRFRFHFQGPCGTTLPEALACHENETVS
PGC1a acetyl inh = inhibitors of PGC1a acetylation signal, primary screen, cell-based, U2OS, AlphaScreen, inhibitor mode. AlphaScreen anti-acetyl-lysine; with virally co-expressed GCN5 acetyltransferase. inhibition, % at 15.6 µM. 350,000 compounds, 0.17% hits;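 active means every replicate shows inhibition of at least 40%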;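 further: 0% = neutral control wells and 100% = positive control wells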
Ecoli rRNA inh = reduced GFP signal of wild-type E. coli, primary screen, bacterial rRNA inhibitor project, GFP/RFP fluorescence, OD600, single point; E. coli WT GFP vs humanized-ribosome RFP mutants, 24 h; hits give low values; DMSO median 0, no signal -100; GFP signal change (wild-type ribosome), % (no concentration beside the values); 350,000 compounds, 1.6% hits; AID 720706, 2013;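 active means significant combined selectivity score with lowered wild-type GFP, culture density cut under 30%, mutant RFP and density less affected; inactive means any of these conditions unmet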
LGR2 antag = inhibitors of bursicon-induced LGR2 CRE-luciferase signal, primary screen, cell-based, HEK293, CRE-luciferase reporter, bursicon stimulation; inhibition, % at 9.99 µM; 380,000 compounds, 0.35% hits; bursicon-stimulated, 4 h; Drosophila bursicon receptor LGR2 (rickets);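 active means drop in luminescence signal, shown as inhibition above about 50% in the replicate tests, limit read from the data, passing the limit was not always enough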;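 further: agonist challenge used bursicon conditioned medium at about half maximal strength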
Numbers without * were called inactive; . = no result shown. Rows were chosen to be rich in hits. Some 3.4% of all compounds tested hit in one or more screens of this group.

SMILES | EWS-Fli inh | PAX8 inh HTS | SIRT5 inh | PGC1a acetyl inh | Ecoli rRNA inh | LGR2 antag
Cc1cc(C(=O)Nc2cccc3c2O[C@@H](CN(C)S(=O)(=O)c2ccccc2)[C@@H](C)CN([C@@H](C)CO)C3=O)n(C)n1 | -10 | 17 | 5 | 5 | 0 | 0
CCCC(=O)N1CC2(C1)CN(C(=O)C1CCC1)[C@H](CO)c1[nH]c3cc(OC)ccc3c12 | -12 | -18 | -1 | . | 0 | -7
COc1ccccc1C/C(N)=N/OC(=O)c1cccs1 | -2 | -23 | -2 | 0 | -25* | -24
CCOC(=O)N(C)C[C@@H]1OCc2ccccc2-c2ccccc2C(=O)N([C@@H](C)CO)C[C@H]1C | 0 | . | 25* | 4 | -2 | 13
CO[C@@H]1CN(C)C(=O)c2ccc(NC(=O)C3CCOCC3)cc2OC[C@@H](C)N(C(=O)c2ccccc2)C[C@H]1C | 5 | -3 | -8 | 1 | 2 | 1
CCNC(=S)Nc1ccc2cn[nH]c2c1 | . | -7 | . | . | . | -3
CO[C@@H]1CN(C)C(=O)c2cc(NC(=O)NC(C)C)ccc2OC[C@@H](C)N(C(=O)CC2CC2)C[C@H]1C | 2 | . | 0 | -9 | -1 | 3
CC(C)(C)S(=O)N1Cc2cc(C(=O)NCC(F)(F)F)nc(-c3cccc(-c4cccc(F)c4)c3)c2[C@@H]1CCO (some centres undefined) | 20 | 70* | -2 | -11 | -2 | 15
O=C(NC(=S)NCCc1ccccc1)c1ccccc1F | -20 | -31 | -2 | . | -31* | -47
CC(C)(C)Nc1nc2nonc2nc1NC(C)(C)C | 4 | . | 7 | -6 | -49* | 4
O=C1N[C@H](c2ccccc2)COCc2cn(nn2)CC[C@H](Cc2ccc(C(F)(F)F)cc2)C(=O)N[C@H](c2ccccc2)COCc2cn(nn2)CC[C@@H]1Cc1ccc(C(F)(F)F)cc1 | . | . | . | . | -7 | .
C[C@@H]1CCCCO[C@H](CN(C)CC2CCCCC2)[C@H](C)CN([C@H](C)CO)C(=O)c2cc(NC(=O)Nc3cccc4ccccc34)ccc2O1 | 87* | 5 | 1 | -17 | -3 | -6
O=C(C[C@@H]1CC[C@H](NC(=O)c2ccncc2)[C@@H](CO)O1)NCC1CCCCC1 | 5 | -14 | 9 | -9 | 1 | 0
CN(C)S(=O)(=O)N1CCN(c2cc(Cl)ccc2Cl)CC1 | . | . | . | -11 | . | .
CC(C)CC#Cc1ccc2c(c1)O[C@H](CN(C)Cc1ccccn1)[C@@H](C)CN([C@@H](C)CO)S2(=O)=O | 31 | 61* | 11 | -5 | -23 | 7
O=C(NCCOC(=O)Nc1cccc2ccccc12)OCc1ccccc1 | -3 | 20 | -2 | 2 | -34* | -14
CCN(C[C@@H]1[C@@H](c2ccc(-c3ccccc3)cc2)[C@H](CO)N1C(C)=O)C(C)=O | 2 | -4 | 3 | 1 | -2 | -1
CCCNC(=O)N1CC2(C1)[C@H](c1ccccc1)[C@H](CO)N2C(=O)C1CC1 | 2 | -2 | 24* | 7 | 2 | -15
COc1ccccc1Oc1cn[nH]c1-c1ccc(O)cc1O | 3 | 2 | -5 | . | -21* | -8
Cn1nnnc1Sc1ncnc2scc(-c3ccc(C(F)(F)F)cc3)c12 | 35 | 77* | . | -34 | -11 | 93*
CNC[C@H]1Oc2cc(C#Cc3ccccn3)ccc2S(=O)(=O)N([C@@H](C)CO)C[C@@H]1C | -4 | . | 6 | 1 | 6 | -31
C[C@@H]1CN([C@H](C)CO)C(=O)Cc2cc(NC(=O)Cn3cnnn3)ccc2O[C@H]1CN(C)Cc1ccc(-c2ccccc2)cc1 | -12 | -2 | 3 | -4 | -1 | 2
CC1=C(C(=O)N(C)C)CC(CC(=O)NCc2cccc3ccccc23)C(=O)N1CCC1=CCCCC1 (centres undefined) | -6 | 7 | 1 | -15 | -27* | 9
CC1(C)CC(=O)c2sc(NC(=O)CCS(=O)(=O)c3ccccc3)nc2C1 | -9 | 109* | 2 | . | 4 | -1
C[C@@H]1CCCCO[C@H](CN(C)Cc2ccc(Cl)c(Cl)c2)[C@@H](C)CN([C@H](C)CO)C(=O)c2cc(NC(=O)NC3CCCCC3)ccc2O1 | -6 | -20 | 1 | . | 1 | 0
SMILES | EWS-Fli inh | PAX8 inh HTS | SIRT5 inh | PGC1a acetyl inh | Ecoli rRNA inh | LGR2 antag
NCCCNc1nc(N)c([N+](=O)[O-])c(NC2CCCCC2)n1 | 30 | 78* | -1 | . | 10 | 54*
Cc1noc(C)c1C(=O)N(CC(C)C)c1nc2ccccc2s1 | 2 | 4 | -2 | . | 0 | -16
O=c1[nH]c2nc(Cl)nc(Cl)c2[nH]1 | 8 | -3 | . | 74* | 4 | -9
CCOC(=O)NC1CCc2cc(OC)c(OC)c(OC)c2-c2ccc(SC)c(=O)cc21 (centres undefined) | 35 | 83* | . | . | 5 | -17
O=C(NCC[C@H]1CC[C@H](NC(=O)c2cccnc2)[C@@H](CO)O1)Nc1ccc(C(F)(F)F)cc1 | -18 | 5 | 5 | -8 | -3 | 8
O=C(O)c1cc(-c2ccc(/C=C3\NC(=O)N(c4ccc(Cl)cc4)C3=O)o2)ccc1Cl | 10 | -7 | 20* | . | -1 | 2
O=C(CNCc1ccc(Cl)cc1)Nc1ccc(C(=O)N2CCCCCC2)cc1 | -4 | 3 | -8 | -5 | -30* | -14
Cc1ccccc1-c1ccc([C@@H]2[C@H](CO)N3CCCCN(C(=O)NC4CCCC4)C[C@@H]23)cc1 | 12 | 2 | -1 | -12 | -60 | 26
CNc1c([N+](=O)[O-])ncn1C | . | . | . | -13 | . | .
COc1ccc(C(=O)Nc2ccc3ccccc3c2)c(OC)c1 | 10 | -71 | -7 | 13 | -28* | 45
COc1ccc(CN(C(=O)c2ccco2)c2ccc(C)c(C)c2)cc1 | 33 | 16 | 112* | -18 | -51 | -5
COCc1cn([C@@H]2C[C@@H]3O[C@@H](CO)CC[C@@H]3O[C@@H]2CCc2ccc(-c3ccc(OC)cc3)cc2)nn1 | -5 | -9 | 4 | -3 | . | .

From PubChem BioAssay
